Data reported in ChEMBL document CHEMBL1961873, “Compounds: GSK PKIS; Assays: Nanosyn kinase panel” (2012).

Tests used:
[1] = molecular target: Tyrosine-protein kinase Fer (Homo sapiens) (UniProt P16591); conditions: at 1 µM
[2] = molecular target: Tyrosine-protein kinase Fes/Fps (Homo sapiens) (UniProt P07332); conditions: at 0.1 µM
[3] = molecular target: Tyrosine-protein kinase Fes/Fps (Homo sapiens) (UniProt P07332); conditions: at 1 µM
[4] = molecular target: Fibroblast growth factor receptor 1 (Homo sapiens) (UniProt P11362); conditions: at 0.1 µM
[5] = molecular target: Fibroblast growth factor receptor 1 (Homo sapiens) (UniProt P11362); conditions: at 1 µM
[6] = molecular target: Fibroblast growth factor receptor 2 (Homo sapiens) (UniProt P21802); conditions: at 0.1 µM
Fibroblast growth factor receptor 2 (Homo sapiens), sequence (P21802 22-821 limits assumed): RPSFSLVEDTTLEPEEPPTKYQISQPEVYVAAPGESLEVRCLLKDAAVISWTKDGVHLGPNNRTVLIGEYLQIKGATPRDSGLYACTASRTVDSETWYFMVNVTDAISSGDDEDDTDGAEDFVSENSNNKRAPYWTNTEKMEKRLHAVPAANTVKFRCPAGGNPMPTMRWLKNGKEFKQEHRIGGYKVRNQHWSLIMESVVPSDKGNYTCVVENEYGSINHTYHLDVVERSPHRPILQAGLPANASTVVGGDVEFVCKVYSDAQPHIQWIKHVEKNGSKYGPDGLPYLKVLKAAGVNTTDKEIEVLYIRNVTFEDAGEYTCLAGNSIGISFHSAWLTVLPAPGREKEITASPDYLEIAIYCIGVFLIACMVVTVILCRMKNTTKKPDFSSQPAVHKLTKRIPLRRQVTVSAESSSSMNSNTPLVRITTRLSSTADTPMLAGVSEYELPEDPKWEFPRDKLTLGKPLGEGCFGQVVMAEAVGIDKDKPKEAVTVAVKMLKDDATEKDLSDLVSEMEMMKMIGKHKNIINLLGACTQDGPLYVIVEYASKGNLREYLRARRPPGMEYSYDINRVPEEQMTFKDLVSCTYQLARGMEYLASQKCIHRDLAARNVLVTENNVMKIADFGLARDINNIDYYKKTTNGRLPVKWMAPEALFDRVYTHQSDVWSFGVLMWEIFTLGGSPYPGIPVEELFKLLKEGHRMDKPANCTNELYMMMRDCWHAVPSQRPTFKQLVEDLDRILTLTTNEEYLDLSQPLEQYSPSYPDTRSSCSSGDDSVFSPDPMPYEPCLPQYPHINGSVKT

[7] = molecular target: Fibroblast growth factor receptor 2 (Homo sapiens) (UniProt P21802); conditions: at 1 µM
[8] = molecular target: Fibroblast growth factor receptor 3 (Homo sapiens) (UniProt P22607); conditions: at 0.1 µM
[9] = molecular target: Fibroblast growth factor receptor 3 (Homo sapiens) (UniProt P22607); conditions: at 1 µM
[10] = molecular target: Fibroblast growth factor receptor 4 (Homo sapiens) (UniProt P22455); conditions: at 0.1 µM
Fibroblast growth factor receptor 4 (Homo sapiens), sequence (P22455 22-802 limits assumed): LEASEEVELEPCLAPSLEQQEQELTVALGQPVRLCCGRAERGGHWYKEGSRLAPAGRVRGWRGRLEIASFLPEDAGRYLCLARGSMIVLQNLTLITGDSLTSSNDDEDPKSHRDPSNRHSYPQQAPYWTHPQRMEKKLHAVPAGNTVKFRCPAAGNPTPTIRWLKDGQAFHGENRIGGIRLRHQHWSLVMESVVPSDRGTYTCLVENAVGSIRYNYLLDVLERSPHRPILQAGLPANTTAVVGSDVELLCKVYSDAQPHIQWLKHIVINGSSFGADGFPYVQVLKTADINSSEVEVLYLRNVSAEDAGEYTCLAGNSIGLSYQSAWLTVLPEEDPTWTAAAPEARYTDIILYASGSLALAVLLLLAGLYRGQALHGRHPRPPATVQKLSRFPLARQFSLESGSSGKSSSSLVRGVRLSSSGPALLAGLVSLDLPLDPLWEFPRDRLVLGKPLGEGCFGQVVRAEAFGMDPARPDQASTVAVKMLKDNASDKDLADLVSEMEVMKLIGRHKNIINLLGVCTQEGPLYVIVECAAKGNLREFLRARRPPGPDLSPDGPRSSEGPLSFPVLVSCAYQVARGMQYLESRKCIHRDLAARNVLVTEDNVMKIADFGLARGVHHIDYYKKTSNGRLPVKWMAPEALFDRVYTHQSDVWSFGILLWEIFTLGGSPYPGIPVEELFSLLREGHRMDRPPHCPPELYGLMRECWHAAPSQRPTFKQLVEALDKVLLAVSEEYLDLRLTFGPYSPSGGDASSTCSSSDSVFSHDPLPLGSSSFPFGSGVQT

[11] = molecular target: Fibroblast growth factor receptor 4 (Homo sapiens) (UniProt P22455); conditions: at 1 µM
[12] = molecular target: Tyrosine-protein kinase Fgr (Homo sapiens) (UniProt P09769); conditions: at 0.1 µM
Tyrosine-protein kinase Fgr (Homo sapiens), sequence (P09769 2-529 limits assumed): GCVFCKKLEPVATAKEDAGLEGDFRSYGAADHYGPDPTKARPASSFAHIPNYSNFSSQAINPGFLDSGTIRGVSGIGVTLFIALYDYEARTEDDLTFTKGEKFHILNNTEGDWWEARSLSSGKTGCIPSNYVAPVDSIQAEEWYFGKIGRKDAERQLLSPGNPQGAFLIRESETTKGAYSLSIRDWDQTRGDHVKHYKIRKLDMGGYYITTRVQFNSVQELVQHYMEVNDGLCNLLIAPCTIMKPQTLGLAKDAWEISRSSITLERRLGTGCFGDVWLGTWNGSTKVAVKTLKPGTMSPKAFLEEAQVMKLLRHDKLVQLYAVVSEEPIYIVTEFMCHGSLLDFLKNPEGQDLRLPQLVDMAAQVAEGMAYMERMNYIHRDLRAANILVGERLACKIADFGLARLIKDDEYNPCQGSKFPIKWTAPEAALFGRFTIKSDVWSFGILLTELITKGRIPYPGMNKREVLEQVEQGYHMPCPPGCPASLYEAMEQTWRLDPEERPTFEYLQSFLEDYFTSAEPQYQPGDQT

[13] = molecular target: Tyrosine-protein kinase Fgr (Homo sapiens) (UniProt P09769); conditions: at 1 µM
[14] = molecular target: Vascular endothelial growth factor receptor 1 (Homo sapiens) (UniProt P17948); conditions: at 0.1 µM
Vascular endothelial growth factor receptor 1 (Homo sapiens), sequence (P17948 whole entry): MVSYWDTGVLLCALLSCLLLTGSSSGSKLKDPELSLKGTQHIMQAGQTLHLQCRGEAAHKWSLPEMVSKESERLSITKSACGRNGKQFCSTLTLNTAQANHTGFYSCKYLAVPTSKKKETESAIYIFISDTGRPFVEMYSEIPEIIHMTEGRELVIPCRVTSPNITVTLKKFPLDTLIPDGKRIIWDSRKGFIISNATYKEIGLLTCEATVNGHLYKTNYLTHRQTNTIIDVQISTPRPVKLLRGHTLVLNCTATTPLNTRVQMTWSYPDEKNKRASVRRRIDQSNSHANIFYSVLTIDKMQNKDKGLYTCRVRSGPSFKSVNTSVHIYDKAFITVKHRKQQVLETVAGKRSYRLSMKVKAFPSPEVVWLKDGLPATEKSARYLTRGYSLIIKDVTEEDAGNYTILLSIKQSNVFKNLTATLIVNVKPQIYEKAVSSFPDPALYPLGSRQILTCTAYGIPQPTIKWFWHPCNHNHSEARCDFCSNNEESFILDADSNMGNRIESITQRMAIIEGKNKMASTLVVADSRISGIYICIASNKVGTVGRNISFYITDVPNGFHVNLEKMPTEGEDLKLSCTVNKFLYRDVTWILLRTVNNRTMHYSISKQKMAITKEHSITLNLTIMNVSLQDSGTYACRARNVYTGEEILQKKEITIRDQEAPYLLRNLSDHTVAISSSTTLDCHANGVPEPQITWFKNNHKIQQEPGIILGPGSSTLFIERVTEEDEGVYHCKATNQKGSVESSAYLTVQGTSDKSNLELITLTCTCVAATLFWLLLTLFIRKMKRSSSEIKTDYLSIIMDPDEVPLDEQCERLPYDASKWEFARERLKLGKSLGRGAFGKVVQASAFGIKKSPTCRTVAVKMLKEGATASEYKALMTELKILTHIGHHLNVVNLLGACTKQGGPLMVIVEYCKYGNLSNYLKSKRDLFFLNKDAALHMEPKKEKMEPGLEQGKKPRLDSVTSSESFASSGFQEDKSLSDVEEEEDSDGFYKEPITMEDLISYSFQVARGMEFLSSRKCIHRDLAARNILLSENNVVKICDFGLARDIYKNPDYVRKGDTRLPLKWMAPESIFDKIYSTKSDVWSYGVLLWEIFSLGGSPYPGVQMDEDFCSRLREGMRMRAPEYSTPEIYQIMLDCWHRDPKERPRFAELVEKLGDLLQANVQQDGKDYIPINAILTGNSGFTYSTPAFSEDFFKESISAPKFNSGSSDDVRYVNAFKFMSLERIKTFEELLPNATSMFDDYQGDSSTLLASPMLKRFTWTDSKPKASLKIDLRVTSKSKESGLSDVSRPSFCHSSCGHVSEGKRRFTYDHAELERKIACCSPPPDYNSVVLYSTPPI

[15] = molecular target: Vascular endothelial growth factor receptor 1 (Homo sapiens) (UniProt P17948); conditions: at 1 µM
[16] = molecular target: Receptor-type tyrosine-protein kinase FLT3 (Homo sapiens) (UniProt P36888); conditions: at 0.1 µM
[17] = molecular target: Receptor-type tyrosine-protein kinase FLT3 (Homo sapiens) (UniProt P36888); conditions: at 1 µM
[18] = tested on: T1, Receptor-type tyrosine-protein kinase FLT3 (Homo sapiens), P36888 [D835Y]; conditions: at 0.1 µM
T1 sequence (whole entry): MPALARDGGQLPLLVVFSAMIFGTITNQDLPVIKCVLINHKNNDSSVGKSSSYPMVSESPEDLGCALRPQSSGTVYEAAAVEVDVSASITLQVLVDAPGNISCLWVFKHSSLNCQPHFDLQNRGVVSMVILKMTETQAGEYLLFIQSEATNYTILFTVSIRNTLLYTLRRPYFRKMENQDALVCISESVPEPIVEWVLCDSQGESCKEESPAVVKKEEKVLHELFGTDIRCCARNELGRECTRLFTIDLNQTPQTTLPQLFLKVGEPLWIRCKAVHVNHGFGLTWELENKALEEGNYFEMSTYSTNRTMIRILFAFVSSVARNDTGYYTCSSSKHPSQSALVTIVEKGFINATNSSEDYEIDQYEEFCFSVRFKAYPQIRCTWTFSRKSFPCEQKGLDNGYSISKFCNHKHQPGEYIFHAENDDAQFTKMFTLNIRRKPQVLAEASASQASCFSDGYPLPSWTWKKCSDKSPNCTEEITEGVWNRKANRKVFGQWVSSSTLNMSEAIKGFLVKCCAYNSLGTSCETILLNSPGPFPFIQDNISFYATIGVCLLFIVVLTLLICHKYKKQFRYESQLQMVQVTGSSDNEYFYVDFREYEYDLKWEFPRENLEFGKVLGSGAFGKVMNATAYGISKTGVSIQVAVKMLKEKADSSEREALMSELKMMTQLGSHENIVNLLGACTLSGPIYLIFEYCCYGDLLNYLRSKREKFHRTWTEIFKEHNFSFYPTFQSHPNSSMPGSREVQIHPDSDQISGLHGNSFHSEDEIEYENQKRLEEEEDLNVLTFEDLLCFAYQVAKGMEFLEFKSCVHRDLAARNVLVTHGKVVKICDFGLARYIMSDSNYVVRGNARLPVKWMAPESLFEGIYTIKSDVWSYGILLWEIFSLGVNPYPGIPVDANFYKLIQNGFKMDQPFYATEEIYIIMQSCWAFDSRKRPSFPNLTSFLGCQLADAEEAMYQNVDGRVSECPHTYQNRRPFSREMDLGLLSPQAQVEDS

[19] = molecular target: Non-receptor tyrosine-protein kinase TYK2 (Homo sapiens) (UniProt P29597); conditions: at 1 µM;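 further: values are mean percent inhibition of TYK2 kinase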
[20] = molecular target: T2, Tyrosine-protein kinase receptor TYRO3 (Homo sapiens) (UniProt Q06418); conditions: at 0.1 µM;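 further: reported percentages are averaged inhibition values of TYRO3 kinase activity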
T2 sequence (whole entry): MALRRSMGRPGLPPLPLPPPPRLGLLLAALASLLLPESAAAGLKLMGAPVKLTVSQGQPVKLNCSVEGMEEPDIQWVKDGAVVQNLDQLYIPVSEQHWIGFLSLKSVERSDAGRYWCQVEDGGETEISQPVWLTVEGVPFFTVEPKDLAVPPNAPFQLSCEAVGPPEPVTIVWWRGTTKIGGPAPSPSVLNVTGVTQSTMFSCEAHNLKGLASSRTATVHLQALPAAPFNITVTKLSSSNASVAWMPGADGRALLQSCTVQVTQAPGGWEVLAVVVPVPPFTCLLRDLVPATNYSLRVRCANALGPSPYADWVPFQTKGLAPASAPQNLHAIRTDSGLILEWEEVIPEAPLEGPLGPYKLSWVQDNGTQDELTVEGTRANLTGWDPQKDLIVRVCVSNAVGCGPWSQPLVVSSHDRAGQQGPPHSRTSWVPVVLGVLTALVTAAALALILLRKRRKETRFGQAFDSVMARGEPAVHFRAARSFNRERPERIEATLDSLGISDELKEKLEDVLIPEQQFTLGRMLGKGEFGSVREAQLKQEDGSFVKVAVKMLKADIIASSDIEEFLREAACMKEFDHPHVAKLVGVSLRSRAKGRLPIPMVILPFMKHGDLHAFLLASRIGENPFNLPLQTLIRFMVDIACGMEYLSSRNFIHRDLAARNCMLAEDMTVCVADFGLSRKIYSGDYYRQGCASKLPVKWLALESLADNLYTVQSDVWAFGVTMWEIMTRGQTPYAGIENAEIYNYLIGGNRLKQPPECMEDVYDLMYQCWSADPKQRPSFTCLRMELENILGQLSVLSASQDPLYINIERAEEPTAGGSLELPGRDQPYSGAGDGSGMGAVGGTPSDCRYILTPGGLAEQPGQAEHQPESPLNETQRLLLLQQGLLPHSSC

Tyrosine-protein kinase Fes/Fps (Homo sapiens), sequence (P07332 whole entry): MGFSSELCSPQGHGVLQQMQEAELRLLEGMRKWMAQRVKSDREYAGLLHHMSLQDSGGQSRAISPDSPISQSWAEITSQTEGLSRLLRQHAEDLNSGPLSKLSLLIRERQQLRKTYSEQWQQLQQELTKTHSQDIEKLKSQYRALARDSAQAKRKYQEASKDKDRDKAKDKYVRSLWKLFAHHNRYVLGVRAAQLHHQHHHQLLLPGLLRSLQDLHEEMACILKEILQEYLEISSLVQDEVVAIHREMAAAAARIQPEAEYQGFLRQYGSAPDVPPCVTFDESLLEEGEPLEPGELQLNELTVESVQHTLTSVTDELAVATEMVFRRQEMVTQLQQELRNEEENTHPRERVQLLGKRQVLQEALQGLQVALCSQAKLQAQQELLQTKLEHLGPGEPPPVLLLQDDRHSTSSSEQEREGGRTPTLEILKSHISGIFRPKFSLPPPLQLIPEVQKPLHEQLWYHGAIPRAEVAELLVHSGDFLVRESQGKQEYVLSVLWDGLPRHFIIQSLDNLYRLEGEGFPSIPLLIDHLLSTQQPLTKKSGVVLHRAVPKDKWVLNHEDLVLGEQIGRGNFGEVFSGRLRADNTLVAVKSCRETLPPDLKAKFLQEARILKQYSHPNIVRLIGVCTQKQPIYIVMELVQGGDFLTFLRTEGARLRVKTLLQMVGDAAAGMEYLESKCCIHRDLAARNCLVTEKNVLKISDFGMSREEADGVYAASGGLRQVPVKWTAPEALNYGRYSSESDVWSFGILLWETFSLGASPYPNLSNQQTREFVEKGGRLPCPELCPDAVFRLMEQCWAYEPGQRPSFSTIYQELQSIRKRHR
Tyrosine-protein kinase Fer (Homo sapiens), sequence (P16591 whole entry, looked up): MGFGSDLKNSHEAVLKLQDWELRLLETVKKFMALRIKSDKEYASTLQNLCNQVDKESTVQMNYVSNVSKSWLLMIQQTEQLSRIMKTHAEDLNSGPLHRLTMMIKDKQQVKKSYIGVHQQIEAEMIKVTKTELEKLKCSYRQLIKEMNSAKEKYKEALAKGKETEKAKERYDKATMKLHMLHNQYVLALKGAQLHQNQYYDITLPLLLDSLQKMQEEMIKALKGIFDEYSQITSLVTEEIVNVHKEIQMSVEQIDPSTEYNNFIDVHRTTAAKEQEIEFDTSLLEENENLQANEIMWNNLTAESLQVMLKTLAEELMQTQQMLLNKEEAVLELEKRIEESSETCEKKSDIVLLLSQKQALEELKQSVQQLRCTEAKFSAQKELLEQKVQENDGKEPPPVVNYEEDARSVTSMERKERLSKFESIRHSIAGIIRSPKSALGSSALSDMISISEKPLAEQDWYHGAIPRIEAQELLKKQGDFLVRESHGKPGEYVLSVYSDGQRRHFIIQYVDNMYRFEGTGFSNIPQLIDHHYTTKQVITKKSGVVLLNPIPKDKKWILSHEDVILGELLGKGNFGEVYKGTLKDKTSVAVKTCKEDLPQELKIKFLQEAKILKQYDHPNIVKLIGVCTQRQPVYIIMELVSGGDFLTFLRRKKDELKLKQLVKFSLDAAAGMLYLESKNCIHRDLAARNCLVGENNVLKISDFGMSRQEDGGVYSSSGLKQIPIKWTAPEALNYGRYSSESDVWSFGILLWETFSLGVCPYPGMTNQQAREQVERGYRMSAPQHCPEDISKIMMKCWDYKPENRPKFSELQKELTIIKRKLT

Structure (SMILES)	inhibition [1] [%]	inhibition [2] [%]	inhibition [3] [%]	inhibition [4] [%]	inhibition [5] [%]	inhibition [6] [%]	inhibition [7] [%]	inhibition [8] [%]	inhibition [9] [%]	inhibition [10] [%]	inhibition [11] [%]	inhibition [12] [%]	inhibition [13] [%]	inhibition [14] [%]	inhibition [15] [%]	inhibition [16] [%]	inhibition [17] [%]	inhibition [18] [%]	inhibition [19] [%]	inhibition [20] [%]
Nc1ccc(C#Cc2cncnc2Nc2ccc(OCc3cccc(F)c3)c(Cl)c2)cc1	1.48	2.44	2.24	2.53	4.37	3.89	4.27	3.12	4.49	2.37	1.61	3.78	4.78	0.39	1.35	0.49	2.64	1.46	-2.76	2.47
Cc1ccc2c(-c3ccnc(Nc4cccc(C(F)(F)F)c4)n3)c(-c3ccccc3)nn2n1	43.3	3.67	5.17	5.59	8.78	6.45	9.52	7.84	6.97	2.15	0.17	36.8	71	2.37	21.2	1.89	10.2	3.67	-1.51	2.7
COc1cccc(-n2ncc3c(N/N=C/c4ccc(C)cc4)ncnc32)c1	17.5	5.32	10.3	4.11	17.7	9.23	7.12	9.56	6.72	4.16	1.93	3.81	18.9	-0.93	0.15	0.84	5.84	2.71	-1.47	1.83
Cc1ccc(Nc2ccnc(Nc3cccc(C(N)=O)c3)n2)cc1O	23.4	2.5	10.7	4.6	34.8	1.51	26.6	3.55	18.4	-3.61	3.08	52.6	72.8	69.9	97.8	18.8	64.5	30.1	16.9	13.1
CC(C)c1ccc2c(c1)NC(=O)/C2=N/Nc1ccc(S(N)(=O)=O)cc1	1	0.91	-0.14	3.46	-0.01	0.48	5.04	1.14	3.91	2.58	-0.36	2.93	15.5	1.02	2.87	4.65	43.7	-2.45	1.48	-0.25
c1ccc(Nc2ncc(-c3ccccc3)o2)cc1	0.57	3.92	4.9	-1.19	8.3	6.37	10.5	7.27	6.62	2.33	0.73	5.98	15	1.21	11.7	33.1	78.8	5.03	-4.84	4.31
CN(C)CCCn1c(-c2nonc2N)nc2cnccc21	3.54	2.93	2.95	3.21	3.42	2.86	6.36	6.01	3.96	-1.87	1.11	1.37	2.22	1.09	2.77	2.53	1.85	-5.34	-2.04	1.74
Nc1nccc(C#Cc2cncnc2Nc2ccc(OCc3cccc(F)c3)c(Cl)c2)n1	3.48	3.46	4.65	5.53	4.02	4.45	8.42	5.34	5.62	2.52	-2.31	0.12	4.81	2.06	3.36	0.89	3.87	3.95	-1.09	3.02
COc1cc(Nc2nccc(-c3cnn4ncccc34)n2)cc(OC)c1	58.6	10.7	53.2	-4.05	7.3	1.71	23	4	20.5	1.2	0.03	6.85	36.9	10.4	30.9	59.6	90.8	27	31.8	1.77
CCS(=O)(=O)c1ccc(OC)c(Nc2ncc(-c3cccc(OC)c3)o2)c1	3.8	1.8	2.42	9.22	40.2	30.9	68.2	28.7	70	2.6	7.65	19.9	65.2	9.91	55.9	16.3	68	29.4	-4.34	7.64
CN1CCN(C(=O)c2ccc(NC(=O)Nc3ccc(N(C)c4ccnc(Nc5ccc(CS(C)(=O)=O)cc5)n4)cc3)cc2)CC1	63.9	7.35	43.4	0.94	4.44	6.7	12.8	4.9	5.11	4.73	3.43	5.31	26.3	21.4	43.5	64.7	83.9	0.6	21.6	2.23
Cc1ccc(C(=O)NC2CC2)cc1-c1ccc2[nH]ncc2c1	0.05	-3.18	-3.34	-0.69	-5.16	-3.95	-3.78	-5.18	0.28	1.43	0.32	-1.47	1.41	-2.04	-1.81	-3.48	0.84	-3.02	2.43	-1.74
c1ccc(Cc2nc3ccc(Nc4ncnc5ccccc45)cc3[nH]2)cc1	6.1	1.75	3.02	2.15	1.67	5.23	7.58	4.51	5.34	-1.72	-0.04	5.51	18.2	0.86	4.39	0.83	3.55	4.82	-0.14	1.48
